# Test results reported in PubChem BioAssay AID1159580 (chemical genetic matrix, 2015).
# Screen size: about 5,500 compounds; about 2,000 (36%) were called active. About 18% were inconclusive and are not listed. The list shows a part of the results. A number with no mark means an inactive call. Rule as the data show it: active = normalized growth mostly below about 0.91 (no sharp cut-off); inconclusive = no clear call, values can overlap the other calls; inactive = mostly above about 0.92.
# Experiment: chemical genetic growth profiling, strain panel (AID 1159580);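 also: tested at 20 µM; growth read once vehicle control cultures reached saturation at 30 °C; 1 = growth at the plate median or of vehicle wells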
# Conditions: S. cerevisiae deletion strains, growth OD
smiles,measurement,setting,value
CC(=O)O.CC(=O)O.[Cd],normalized growth,"locus YAL013W, strain DEP1, stronger effect = lower value",0.225 (active)
same,normalized growth,"locus YAL021C, strain ccr4, stronger effect = lower value",0.629 (active)
same,normalized growth,"locus YAL026C, strain drs2, stronger effect = lower value",0.436 (active)
same,normalized growth,"locus YAL030W, strain snc1, stronger effect = lower value",0.77 (active)
same,normalized growth,"locus YBL061C, strain skt5, stronger effect = lower value",0.771 (active)
same,normalized growth,"locus YBR009C, strain hhf1, stronger effect = lower value",0.606 (active)
same,normalized growth,"locus YBR021W, strain FUR4, stronger effect = lower value",0.106 (active)
same,normalized growth,"locus YBR023C, strain chs3, stronger effect = lower value",0.743 (active)
same,normalized growth,"locus YBR171W, strain sec66, stronger effect = lower value",0.786 (active)
same,normalized growth,"locus YBR229C, strain ROT2, stronger effect = lower value",0.747 (active)
same,normalized growth,"locus YBR231C, strain swc5, stronger effect = lower value",0.666 (active)
same,normalized growth,"locus YBR279W, strain paf1, stronger effect = lower value",0.635 (active)
same,normalized growth,"locus YCL011C, strain gbp2, stronger effect = lower value",0.632 (active)
same,normalized growth,"locus YCL016C, strain dcc1, stronger effect = lower value",0.754 (active)
same,normalized growth,"locus YCL029C, strain bik1, stronger effect = lower value",0.313 (active)
same,normalized growth,"locus YCL061C, strain MRC1, stronger effect = lower value",0.783 (active)
same,normalized growth,"locus YCL069W, strain vba3, stronger effect = lower value",0.762 (active)
same,normalized growth,"locus YCR088W, strain abp1, stronger effect = lower value",0.654 (active)
same,normalized growth,"locus YDL005C, strain med2, stronger effect = lower value",0.513 (active)
same,normalized growth,"locus YDL035C, strain GPR1, stronger effect = lower value",0.243 (active)
same,normalized growth,"locus YDL040C, strain nat1, stronger effect = lower value",0.589 (active)
same,normalized growth,"locus YDL074C, strain BRE1, stronger effect = lower value",0.25 (active)
same,normalized growth,"locus YDL101C, strain DUN1, stronger effect = lower value",0.177 (active)
same,normalized growth,"locus YDL134C, strain PPH21, stronger effect = lower value",0.467 (active)
same,normalized growth,"locus YDL185W, strain tfp1, stronger effect = lower value",0.482 (active)
same,normalized growth,"locus YDL192W, strain arf1, stronger effect = lower value",0.144 (active)
same,normalized growth,"locus YDR001C, strain nth1, stronger effect = lower value",0.845 (active)
same,normalized growth,"locus YDR069C, strain doa4, stronger effect = lower value",0.107 (active)
same,normalized growth,"locus YDR101C, strain arx1, stronger effect = lower value",0.319 (active)
same,normalized growth,"locus YDR137W, strain rgp1, stronger effect = lower value",0.375 (active)
same,normalized growth,"locus YDR150W, strain NUM1, stronger effect = lower value",0.175 (active)
same,normalized growth,"locus YDR159W, strain sac3, stronger effect = lower value",0.828 (active)
same,normalized growth,"locus YDR162C, strain NBP2, stronger effect = lower value",0.111 (active)
same,normalized growth,"locus YDR195W, strain ref2",0.512 (active)
same,normalized growth,"locus YDR297W, strain sur2, stronger effect = lower value",0.727 (active)
same,normalized growth,"locus YDR318W, strain mcm21, stronger effect = lower value",0.264 (active)
same,normalized growth,"locus YDR334W, strain swr1, stronger effect = lower value",0.532 (active)
same,normalized growth,"locus YDR335W, strain msn5, stronger effect = lower value",0.782 (active)
same,normalized growth,"locus YDR388W, stronger effect = lower value",0.0738 (active)
same,normalized growth,"locus YDR392W, strain spt3, stronger effect = lower value",0.299 (active)
same,normalized growth,"locus YDR502C, strain sam2, stronger effect = lower value",0.464 (active)
same,normalized growth,"locus YEL003W, strain gim4, stronger effect = lower value",0.681 (active)
same,normalized growth,"locus YEL037C, strain rad23, stronger effect = lower value",0.786 (active)
same,normalized growth,"locus YEL061C, strain CIN8 (second series), stronger effect = lower value",0.866 (active)
same,normalized growth,"locus YEL061C, strain CIN8, stronger effect = lower value",0.342 (active)
same,normalized growth,"locus YER015W, strain faa2, stronger effect = lower value",0.632 (active)
same,normalized growth,"locus YER016W, strain bim1, stronger effect = lower value",0.702 (active)
same,normalized growth,"locus YER110C, stronger effect = lower value",0.499 (active)
same,normalized growth,"locus YER111C, strain swi4, stronger effect = lower value",0.872 (active)
same,normalized growth,"locus YER155C, strain BEM2 (second series), stronger effect = lower value",0.446 (active)
same,normalized growth,"locus YER155C, strain BEM2, stronger effect = lower value",0.519 (active)
same,normalized growth,"locus YER167W, strain BCK2, stronger effect = lower value",0.269 (active)
same,normalized growth,"locus YFR010W, strain ubp6, stronger effect = lower value",0.356 (active)
same,normalized growth,"locus YGL078C, strain dbp3, stronger effect = lower value",0.466 (active)
same,normalized growth,"locus YGL086W, strain mad1, stronger effect = lower value",0.256 (active)
same,normalized growth,"locus YGL167C, strain pmr1, stronger effect = lower value",0.493 (active)
same,normalized growth,"locus YGL173C, strain kem1, stronger effect = lower value",0.68 (active)
same,normalized growth,"locus YGL227W, strain vid30, stronger effect = lower value",0.901 (active)
same,normalized growth,"locus YGL240W, strain doc1, stronger effect = lower value",0.711 (active)
same,normalized growth,"locus YGL248W, strain PDE1, stronger effect = lower value",0.356 (active)
same,normalized growth,"locus YGL253W, strain hxk2, stronger effect = lower value",0.825 (active)
same,normalized growth,"locus YGR078C, strain PAC10, stronger effect = lower value",0.721 (active)
same,normalized growth,"locus YGR135W, strain pre9, stronger effect = lower value",0.565 (active)
same,normalized growth,"locus YGR229C, strain SMI1, stronger effect = lower value",0.11 (active)
same,normalized growth,"locus YGR252W, strain gcn5, stronger effect = lower value",0.253 (active)
same,normalized growth,"locus YHR013C, strain ard1, stronger effect = lower value",0.303 (active)
same,normalized growth,"locus YHR027C, strain rpn1, stronger effect = lower value",0.58 (active)
same,normalized growth,"locus YHR030C, strain SLT2, stronger effect = lower value",0.508 (active)
same,normalized growth,"locus YHR079C, strain IRE1 (second series), stronger effect = lower value",0.196 (active)
same,normalized growth,"locus YHR094C, strain hxt1, stronger effect = lower value",0.529 (active)
same,normalized growth,"locus YHR129C, strain ARP1, stronger effect = lower value",0.563 (active)
same,normalized growth,"locus YHR142W, strain chs7, stronger effect = lower value",0.761 (active)
same,normalized growth,"locus YHR200W, strain rpn10, stronger effect = lower value",0.513 (active)
same,normalized growth,"locus YIL066C, strain RNR3, stronger effect = lower value",0.27 (active)
same,normalized growth,"locus YIL073C, strain SPO22, stronger effect = lower value",0.134 (active)
same,normalized growth,"locus YIL125W, strain kgd1, stronger effect = lower value",0.356 (active)
same,normalized growth,"locus YIR030C, strain dcg1, stronger effect = lower value",0.383 (active)
same,normalized growth,"locus YJL092W, strain hpr5, stronger effect = lower value",0.744 (active)
same,normalized growth,"locus YJL095W, strain BCK1 (second series), stronger effect = lower value",0.669 (active)
same,normalized growth,"locus YJL095W, strain BCK1, stronger effect = lower value",0.266 (active)
same,normalized growth,"locus YJL115W, strain asf1, stronger effect = lower value",0.858 (active)
same,normalized growth,"locus YJL129C, strain trk1, stronger effect = lower value",1.1
same,normalized growth,"locus YJL134W, strain LCB3, stronger effect = lower value",0.643 (active)
same,normalized growth,"locus YJL154C, strain vps35, stronger effect = lower value",0.485 (active)
same,normalized growth,"locus YJL164C, strain tpk1, stronger effect = lower value",0.684 (active)
same,normalized growth,"locus YJL166W, strain qcr8, stronger effect = lower value",0.59 (active)
same,normalized growth,"locus YJL168C, strain set2, stronger effect = lower value",0.4 (active)
same,normalized growth,"locus YJL187C, strain SWE1 (second series), stronger effect = lower value",0.326 (active)
same,normalized growth,"locus YJL187C, strain SWE1, stronger effect = lower value",0.771 (active)
